Compound activity: PubChem, National Center for Advancing Translational Sciences (NCATS)
A selection: hits, their analogues and other compounds. The true share with any hit is near 6.2%.
KB-3-1 cytotox: qHTS assay for MDR1-selective chemotherapeutics: Primary screen using the parental adenocarcinoma cell KB-3-1. KB-3-1 viability, CellTiter-Glo ATP luminescence, 72 h. Potency, µM (top dose mostly 46.1 µM), actives largely listed as cytotoxic. actives 1.4% (n = 400,000). AID 1347075, 2019; note: % is set by controls: 0 for no effect and ±100 for the full control effect; nearly all actives have a fitted effect of over 60% in size
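Cells are dispensed, compounds pinned in, plates held at 37 °C for 72 h, then CellTiter-Glo is added and luminescence read after 10 minutes. Cell line: parental KB-3-1 in phenol-red-free DMEM, 10% FBS.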
ATXN2 expr inh: Primary qHTS for Inhibitors of ATXN expression | Potency, µM (highest dose often 57 µM), for inactives: top-dose activity change, negative = inhibition, actives largely listed as inhibitors | AID 1745845, 2022 | HEK-293 ATXN2-luciferase reporter, luminescence, 24 h | actives 0.72% (n = 360,000); note: % is set by controls: 0 for no effect and ±100 for the full control effect; nearly all actives have a fitted effect of over 55% in size
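qHTS (up to 57 uM final) was run with 24 h compound exposure of reporter cells at 37 °C. Each well was multiplexed: SteadyGlo luminescence measured ATXN2-luciferase expression after a fluorogenic Gly-Phe-AFC viability readout (25 uM final).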
ATXN viability: Viability Counterscreen for Primary qHTS for Inhibitors of ATXN expression | Potency, µM (doses to about 56.7 µM), actives largely listed as cytotoxic | actives 0.49% (n = 400,000) | S2 cells (HEK-293 line with an ATXN2-luciferase reporter) viability, CellTiter-Fluor protease fluorescence, 24 h; note: nearly all actives have a fitted effect of over 40% in size
HT1080NT lethal: qHTS for induction of synthetic lethality in tumor cells producing 2HG: qHTS for the HT-1080-NT fibrosarcoma cell line | HT-1080-NT fibrosarcoma viability, CellTiter-Glo ATP luminescence, 48 h | Potency, µM (doses to about 46.1 µM), for inactives: at the top dose activity, negative = less viability, most hits filed as cytotoxic | actives 1.6% (n = 360,000) | AID 686970, 2013;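 note: NT is the 2HG producing partner of a matched IDH1 knockdown line; 0% = DMSO-treated cells and -100% = media-only wells without cells; nearly all actives have a fitted effect of over 55% in size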
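Read-out is CellTiter-Glo luminescence after 10 minutes at room temperature, following 48 hours' compound treatment of HT-1080-NT cells (750 cells/well, RPMI, 5% FBS, 37 degrees C).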
KB-V1 cytotox: qHTS assay for MDR1-selective chemotherapeutics: Primary screen using the drug-selected MDR subline cells KB-V1; actives 3.4% (n = 400,000); KB-V1 MDR cells viability, CellTiter-Glo, 72 h; Potency, µM (series often up to 46.1 µM), actives largely listed as cytotoxic; note: % is set by controls: 0 for no effect and ±100 for the full control effect; nearly all actives have a fitted effect of over 60% in size
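qHTS viability screen in drug-selected KB-V1 MDR cells: 72 h compound treatment at 37 degrees C, ATP luminescence end point.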
HT1080 IDH1KD tx: qHTS for induction of synthetic lethality in tumor cells producing 2HG: qHTS for the HT-1080-IDH1KD cell line. HT-1080 IDH1 knockdown viability, ATP luminescence, 48 h. Potency, µM (series often up to 46.1 µM), inactives show at the highest dose activity, negative = toxicity, actives largely listed as cytotoxic. actives 2% (n = 360,000). AID 686971, 2013;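 note: 0% = DMSO wells and -100% = cell-free medium wells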
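IDH1KD HT-1080 cells, 750/well, RPMI + 5% FBS; compound pinned after 2 h settling; 48 h, 37 °C; CellTiter-Glo luminescence; % activity normalised to DMSO and no-cell wells; curves fitted, classed by r2 and efficacy.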
Numbers without * were called inactive; i = inactive; ? = inconclusive; . = no result shown; [ ] = remark or other dose. Calls come from the whole dose curve; as a rule, active = well fitted curve in the direction sought with a large enough effect; inconclusive = small, poorly fitted or top-dose-only effect, or another doubt; inactive = no such curve, though single readings can be large; an effect the other way counts as inactive or inconclusive. Potency is the fitted concentration of half-maximal effect.

SMILES	KB-3-1 cytotox	ATXN2 expr inh	ATXN viability	HT1080NT lethal	KB-V1 cytotox	HT1080 IDH1KD tx
Cc1c(Cl)c([N+](=O)[O-])nn1CCCC(=O)Nc1cccc(Cl)c1	?	-3.2%	i	13.8%	18.4µM*	7.8%
Cc1cc(=O)oc2cc(OCC(=O)Nc3c(C(C)C)cccc3C(C)C)ccc12	i	-2.7%	i	.	i	.
COc1ccc(C(=O)COC(=O)C(CCSC)NS(=O)(=O)c2ccc(Cl)cc2)cc1 (centres undefined)	i	-6.5%	i	-1.1%	23.1µM*	2.2%
COc1cccc(/C(O)=C2\C(=O)C(=O)N(c3ccccn3)C2c2cccc(OC)c2OC)c1 (centres undefined)	i	1.2%	i	1.0%	23.1µM*	1.3%
Cc1ccc(Cl)cc1NC(=O)CN(C)S(=O)(=O)c1ccc2c(c1)n(C)c(=O)c(=O)n2C	i	1.2%	i	.	i	.
Oc1ccccc1C(Nc1nccs1)c1ccc2cccnc2c1O (centres undefined)	2.31µM*	7.08µM*	i	?	11.6µM*	7.31µM*
COCCn1c(SCC(=O)Nc2cc(C(C)(C)C)nn2-c2ccccc2)nnc1-c1ccncc1	i	5.0%	i	3.0%	16.4µM*	-8.3%
COc1ccc(NC(=O)c2ccccc2NS(=O)(=O)c2ccc(CNC(C)=O)cc2)c(OC)c1	?	-5.9%	i	13µM*	i	?
O=C(O)CC/C(=N/Nc1ccc([N+](=O)[O-])cc1)C(=O)O	i	-19.3%	?	1.64µM*	i	5.8µM*
COc1ccc(C)cc1NC1(c2ccccc2)C(=O)c2ccccc2C1=O	i	7.3%	i	.	?	.
O=C(/C=C/c1ccccc1)c1cc(Br)ccc(=O)c1O	11.6µM*	20µM*	?	18.4µM*	?	?
O=C(Nc1cccc(Br)c1)c1ccc(Cl)c(S(=O)(=O)N2CCOCC2)c1	?	?	i	7.08µM*	4.61µM*	7.9%[9.24 µM]
Cc1ncc2c(c1CNC(=O)c1ccc3c(c1)OCO3)CCN(C(=O)c1scc3c1CCCC3)C2	.	.	i	.	.	.
O=c1cc(-c2ccc(F)cc2)nc(SCc2nc(-c3cccc(C(F)(F)F)c3)no2)[nH]1	i	.	.	.	i	.
Cc1ccc(S(=O)(=O)/N=C2/C=C(C3C(=O)CC(C)(C)CC3=O)C(=O)c3ccccc32)cc1	i	17.4%	i	-13.6%	16.4µM*	?
CC1CCc2nc(NC(=O)Nc3ccc4c(c3)OCO4)sc2C1 (centres undefined)	13µM*	62.0%	i	-19.6%	i	?
Cn1c(-c2ccc(F)cc2)cnc1NCc1ccc(C#N)cc1	i	0.4%	i	-12.2%	20.6µM*	-23.9%
Cc1cccc(-c2nc(CN3CCCC(C(=O)NC4CCCCCC4)C3)c(C)o2)c1 (centres undefined)	i	-17.1%	?	20µM*	20.6µM*	?
COc1cc(OC)c(C(=O)OCC(=O)N2CCN(S(=O)(=O)c3ccc(C)cc3C)CC2)cc1OC	i	-4.0%	i	13.5%	16.4µM*	-0.1%
CCN1CCN(C(=O)c2ccc(Sc3ccccc3Cl)c([N+](=O)[O-])c2)CC1	i	-7.6%	i	-7.5%	13µM*	-2.8%
O=C(Nc1cccc(F)c1F)C1CCN(c2ncccn2)CC1	i	6.8%	i	.	i	.
Cc1ccc(C(=O)Nc2ccc(CC(=O)O)cc2)o1	i	-18.8%	i	15.3%	i	0.3%
CN1C(=O)/C(=C2\SC(N3CCCCCC3)=NC2=O)c2ccccc21	?	48.2%	i	?	2.06µM*	8.3%
CC1Oc2ccccc2N(CC(=O)NCCc2ccccc2)C1=O (centres undefined)	i	-3.0%	i	0.4%	16.4µM*	-1.6%
Fc1ccc(Nc2ncnc3onc(-c4ccc(Cl)cc4)c23)cc1Cl	i	1.8%	i	.	i	.
SMILES	KB-3-1 cytotox	ATXN2 expr inh	ATXN viability	HT1080NT lethal	KB-V1 cytotox	HT1080 IDH1KD tx
O=C1c2ccccc2C(=O)N1CCc1csc(-c2ccccc2)n1	?	1.6%	i	-2.0%	16.4µM*	-3.1%
CCC(C)n1c(SCC(=O)NCCc2ccc(S(N)(=O)=O)cc2)nc2ccsc2c1=O (centres undefined)	i	-1.1%	?	6.3%	i	9.4%
O=[N+]([O-])c1ccc(N2CCN(c3ccccc3F)CC2)c(S(=O)(=O)N2CCOCC2)c1	i	-5.1%	i	-6.9%	7.31µM*	0.1%
CC1c2ccccc2CN1NC(=O)c1ccc(Cl)c(S(N)(=O)=O)c1 (centres undefined)	.	3.3%	i	.	.	.
Cc1ccc(C)c(CN2CCCN(CC(=O)Nc3ccc(C)c(C)c3)S2(=O)=O)c1	i	.	.	.	i	.
Cc1cccc(NC(=O)c2oc(=O)c3ccccc3c2-c2ccccc2)c1C	i	-23.1%	i	-14.9%	10.3µM*	?
CSc1nc2sc(-c3ccccc3)cc2c(=O)n1N	?	?	?	2.9%	9.2µM*	0.8%
O=C(c1ccccc1)C(CN1CCCCC1)c1ccccc1 (centres undefined)	5.8µM*	20µM*	31.6µM*	2.59µM*	14.6µM*	10.3µM*
CCOC(=O)c1ccccc1NC(=O)COC(=O)c1ccc(OCC(=O)N2CCOCC2)c(OCC)c1	i	-2.9%	i	0.5%	2.59µM*	16.1%
COc1ccccc1/C=C/c1cnccn1	?	.	.	.	i	.
CCCCCN1C(C(=O)c2ccccc2)=C(NC(=O)c2ccccc2Cl)c2ccccc2S1(=O)=O	?	-3.6%	i	.	i	.
Cc1ccc(C)c(NC(=O)CCCn2nc(C)c3sc4ccccc4c3c2=O)c1	i	.	.	.	?	.
Cc1ccc(C(=O)NCc2ccc(N(C)C)cc2)cc1NC(=O)c1nsc2ccccc12	i	12.1%	i	.	i	.
c1cncc(OC2CCN(Cc3ccc4c(c3)CN(Cc3nc5ccccc5s3)CCO4)CC2)c1	.	.	i	.	.	.
